# This is one part of a sample in which hits are shown more often than they occur. The hit rate among all sequences tested is not known here. Values without a mark were called inactive.
# System: T1, Caupolican (Caup) homeodomain DNA-binding domain
# T1 sequence: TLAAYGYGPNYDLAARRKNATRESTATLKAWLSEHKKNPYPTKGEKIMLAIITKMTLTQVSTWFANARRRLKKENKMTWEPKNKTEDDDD
# Assay: PBM E-score (8-mer, recovered from the published 9-mer minima) (E-score (dimensionless, -0.5 to 0.5)); Drosophila protein; higher = stronger relative binding preference, active = 0.31 or more
# How it was run: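 An enrichment score, with higher meaning stronger, expresses relative binding preference for each short DNA word. The protein used was Caup's homeodomain DNA-binding domain (residues 214-303), produced by in vitro transcription and translation and tested at 100 nM on custom-designed protein binding microarrays. The 8-mer values were recovered from published 9-mer scores, each equal to the lower of its two constituent 8-mer scores.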
row,Sequence,PBM E-score
1,AGGTTGTG,0.133
2,GTATACAA,0.318 (active)
3,CATCTAGG,-0.0637
4,AGATGATG,0.0748
5,ATGGCGTA,0.002
6,CTCTGGGC,-0.214
7,CTACATGA,0.36 (active)
8,AAATACAC,0.312 (active)
9,CAAACTGC,-0.0256
10,ATCGCTTG,-0.0165
11,AATCGTGT,0.324 (active)
12,ATTACTCA,0.112
13,GTGTAATA,0.315 (active)
14,GTTAACAA,0.296
15,CGTCAACA,0.0802
16,ATTACAGC,0.128
17,TAGTACAA,0.38 (active)
18,GCAAGTAA,0.173
19,CGGGACTC,-0.204
20,ATGTTTGG,0.229
21,CAATTACG,0.0582
22,CTACAGGA,0.245
23,GCGTACAA,0.256
24,AAACATAC,0.292

row,Sequence,PBM E-score
1,GTCTTGAA,0.0106
2,AACATCAC,0.267
3,GTGTCAAA,0.294
4,AAGACTGC,-0.0769
5,AGCCCTCA,-0.12
6,GATCTCGC,-0.112
7,AGGAACGC,-0.132
8,AACTAACA,≥ 0.339 (active)
9,TGTAAACA,≥ 0.36 (active)
10,AGTAACAA,0.266
11,GCTTATAC,-0.034
12,GGTAACAA,0.316 (active)
13,ATTAGTAG,0.212
14,AATAGAGA,0.041
15,AAATCTAA,0.0434
16,AAACTACT,0.236
17,AGAACAGG,0.139
18,GCGGGTAA,-0.02
19,CAGGGGTA,-0.133
20,TCCATACA,0.139
21,CACTTGGA,0.0572
22,GCGTACAC,0.217
23,GGGACAAC,0.178
24,CGATTCAG,-0.0377

row,Sequence,PBM E-score
1,AACATATA,0.323 (active)
2,AGATGTTA,0.286
3,CACGACCA,0.098
4,AGACATGC,0.303
5,AGATGCTA,0.0221
6,CCTACATA,0.153
7,TGATTGCA,0.139
8,GCAAGTAC,0.176
9,AAATTGGG,-0.0398
10,CCAACAAC,0.178
11,AACACGTC,0.299
12,ACGTACCT,0.0612
13,GAACTACC,0.0628
14,AAGTGTAT,0.144
15,AAATGTTC,0.247
16,AATATTTC,0.0671
17,GTATGTTA,0.321 (active)
18,ATAACATG,0.424 (active)
19,CTCAGCGA,-0.115
20,AGCTTCAC,-0.0515
21,AACACGGA,0.31
22,GACGGCTA,-0.167
23,AGGAGTTG,0.0303
24,ACAACTTG,0.271

row,Sequence,PBM E-score
1,CTCTGAAG,-0.17
2,ATGCAATA,0.197
3,CTCCAACC,-0.171
4,AGACATGA,0.341 (active)
5,TAGGTACA,0.271
6,TGTAGTAA,0.376 (active)
7,CTGACAAC,0.281
8,AGTTAAGC,0.0239
9,AACATACA,0.361 (active)
10,CGCTAATC,-0.0282
11,AAAACACG,0.303
12,AGAGTCGG,-0.0944
13,CAATGTCG,0.227
14,CTGTATAA,0.186
15,AGTATACT,0.163
16,GTATGTAA,0.369 (active)
17,AACACATT,0.264
18,CAAGCCCC,-0.174
19,ATGTTACG,0.326 (active)
20,GGCATGCA,0.0214
21,CAGGTACG,-0.00719
22,AAATATGT,0.335 (active)
23,AACAACTG,0.208
24,CAACTCAC,0.0566

row,Sequence,PBM E-score
1,GTGTACAA,0.396 (active)
2,CACTCTAC,0.101
3,ACTCTCGC,-0.115
4,AACGTACA,≥ 0.337 (active)
5,TCATCACA,0.14
6,CTGATTTA,0.138
7,CCATATAA,0.0843
8,ATGTTACC,0.331 (active)
9,CTCACATA,0.149
10,CATCTTGC,0.0649
11,ACCACATG,0.212
12,TCACAAGA,0.131
13,AAACATGC,0.342 (active)
14,CCGAGTAG,-0.0123
15,AGTGGTGG,-0.0979
16,AACAAGCC,0.176
17,CCATGCAC,-0.0759
18,CTATTACA,0.346 (active)
19,GGAGTGGA,-0.133
20,ATGTTATG,0.338 (active)
21,AGTTGTAC,0.308
22,TAAGGGGA,-0.0541
23,ATAGACAG,0.16

# Reference: the supplement of paper PMC3724861
